Measured values: PubChem BioAssay (NCI)
Compounds without any hit were thinned out: in the full panel of roughly 83,000, 20% have a hit.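 Method: cells in 96-well plates; compound added at one concentration; 48 h incubation; percent growth measured; values under 10 scored active.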 Calls of active or inactive are those of the source.

Assays:
Assay in all cases: NCI-60 one-dose screen, 48 h (100 = growth as untreated, 0 = no growth, -100 = all killed)
Conditions in all cases: 10 µM
[1] = test system: NCI-H23 lung
[2] = test system: NCI-H226 lung
[3] = test system: NCI-H322M lung
[4] = test system: HOP-62 NSCLC
[5] = test system: NCI-H460 lung
[6] = test system: A549/ATCC NSCLC
[7] = test system: COLO 205 colon
[8] = test system: HOP-92 NSCLC
[9] = test system: NCI-H522 lung
[10] = test system: 786-0 renal

Measured: growth

C=CCNc1ccccc1
inactive: [1] 102% | [2] 103% | [3] 106% | [4] 86.9% | [5] 108% | [6] 101% | [7] 112%

COc1cc(/C=C(\C#N)C(=O)c2ccccc2)ccc1OCc1ccccc1
inactive: [1] 91.5% | [2] 92.3% | [3] 91.6% | [5] 101% | [8] 95.7% | [9] 97.6% | [6] 104% | [10] 101%

O=C(N/N=C\c1cc(Br)cc(Br)c1O)N/N=C/c1cc(Br)cc(Br)c1O
inactive: [1] 67.1% | [2] 50.6% | [3] 42.2% | [4] 52.8% | [5] 69.8% | [10] 46.5% | [7] 62.1%

COc1cc(CCN=Cc2ccccc2O)c([N+](=O)[O-])cc1OC
inactive: [1] 100% | [2] 104% | [3] 101% | [4] 91.9% | [5] 108% | [6] 102% | [10] 92.6% | [7] 110%

Oc1ccc2c(c1)OCC1(O)Cc3cc(O)c(O)cc3C21 (stereo not given)
inactive: [1] 86.9% | [2] 98.2% | [3] 103% | [4] 82.2% | [5] 112% | [6] 93.7% | [10] 95.2% | [7] 165%

O=C(O)CSCSCC(=O)O
inactive: [1] 99.8% | [2] 95.2% | [3] 108% | [4] 91.5% | [5] 104% | [10] 103% | [7] 100%

CC1(C(N)=O)CCC(C(=O)O)C1(C)C (stereo not given)
inactive: [1] 103% | [2] 95.5% | [3] 95.2% | [5] 103% | [8] 94.3% | [9] 106% | [6] 98% | [10] 98% | [7] 108%

Sc1ccc(Nc2c3ccccc3nc3ccccc23)cc1
inactive: [1] 73% | [2] 91.2% | [3] 74.6% | [4] 92.4% | [8] 76.9% | [9] 40.9% | [6] 61% | [10] 95.5% | [7] 38.9%

O=C1C=C(Nc2ccc([N+](=O)[O-])cc2)c2ccccc2C1=O
inactive: [1] 30.1% | [2] 77.6% | [3] 75.3% | [4] 51.9% | [5] 46.4% | [6] 33.3% | [10] 66.6% | [7] 105%

CC(C)=CC(=O)OC(=O)C=C(C)C
inactive: [1] 117% | [2] 93.5% | [3] 104% | [4] 103% | [5] 106% | [10] 106% | [7] 113%

C/C=C/CC(C)C(O)C1C(=O)NC(CC)C(=O)N(C)CC(=O)N(C)C(CC(C)C)C(=O)NC(C(C)C)C(=O)N(C)C(CC(C)C)C(=O)NC(C)C(=O)NC(C)C(=O)N(C)C(CC(C)C)C(=O)N(C)C(CC(C)C)C(=O)N(C)C(C(C)C)C(=O)N1C (stereo not given)
active: [2] 5.76% | [9] 9.55% | [7] -72.8%
inactive: [1] 20.1% | [3] 33.8% | [4] 35.6% | [6] 17.2% | [10] 41.9%

CCC(C)(C)C1CCC(O)CC1 (stereo not given)
inactive: [1] 91% | [2] 103% | [3] 103% | [4] 90.5% | [5] 103% | [6] 106% | [7] 110%

CCC(C#N)(CC)c1ccccc1
inactive: [1] 99.5% | [2] 99.3% | [3] 99.4% | [4] 92.9% | [5] 104% | [6] 111% | [7] 106%

N/N=C(/Cc1ccccc1)NNC(N)=S
inactive: [1] 99% | [2] 108% | [3] 82.7% | [5] 103% | [8] 119% | [9] 72.4% | [6] 74.4% | [10] 111%

O=C1N(C[P+](c2ccccc2)(c2ccccc2)c2ccccc2)CCCN1C[P+](c1ccccc1)(c1ccccc1)c1ccccc1
inactive: [1] 109% | [2] 102% | [3] 106% | [5] 107% | [8] 79.5% | [9] 108% | [6] 101% | [10] 103%

CC[N+](C)(CC)CCO
inactive: [1] 107% | [2] 92.7% | [3] 104% | [4] 92.6% | [5] 105% | [6] 94.1% | [10] 99.5% | [7] 114%

Cc1ccc(CCCC(=O)O)c(C)c1
inactive: [1] 103% | [2] 93.4% | [3] 102% | [4] 95.7% | [5] 102% | [10] 99.4% | [7] 102%

Cc1cc2ccccc2c(O)c1C#N
inactive: [1] 91.1% | [2] 102% | [3] 119% | [4] 85.5% | [5] 107% | [6] 107% | [7] 112%

CCO/C=C1\SC(=S)N(c2cccc(C)c2)C1=O
inactive: [1] 108% | [2] 93.4% | [3] 92% | [4] 88.9% | [5] 102% | [10] 106% | [7] 108%

O=c1[nH]n(-c2ccccc2)c(=O)cc1Cl
inactive: [1] 106% | [2] 93.6% | [3] 114% | [4] 108% | [5] 109% | [6] 102% | [10] 103% | [7] 104%

COc1ccc(OC)c(/C=C2\CCc3ccccc3C2=O)c1
inactive: [1] 62.7% | [2] 76.5% | [3] 70% | [5] 13.9% | [8] 45.2% | [9] 22.5% | [6] 42.6% | [10] 46.9%

Nc1ccccc1SC(CC(=O)c1ccccc1)c1c(Cl)cccc1Cl (stereo not given)
inactive: [1] 76.1% | [2] 96.6% | [3] 91.8% | [4] 73.4% | [5] 84.8% | [10] 96.8% | [7] 91.8%

CN(c1ccccc1)c1ncnc2c1ncn2C
inactive: [1] 101% | [2] 107% | [3] 115% | [4] 103% | [5] 101% | [6] 87.3% | [10] 106% | [7] 105%

COC(=O)/C=C/C(=O)NC(N)=O
inactive: [1] 94.7% | [2] 94.1% | [3] 107% | [4] 98.8% | [5] 105% | [10] 103% | [7] 105%

COc1ccc(C(=O)C(Br)C(Br)C(=O)O)cc1 (stereo not given)
inactive: [1] 99.1% | [2] 102% | [3] 94.1% | [4] 108% | [5] 104% | [10] 100% | [7] 110%

CC1(C)OC(=O)C(c2ccsc2)C(=O)O1
inactive: [1] 95% | [2] 105% | [3] 102% | [5] 113% | [8] 104% | [9] 82.6% | [6] 84.7% | [10] 108%

OCCN1CCOCC1
inactive: [1] 115% | [2] 112% | [3] 125% | [4] 104% | [5] 104% | [6] 104% | [7] 119%
